Test results taken from PubChem BioAssay (NCI).
About 79,000 compounds went through this panel and 15% of them were active in at least one assay; those are over-represented in the sample as a whole. Active and inactive are the calls of the source. Rule as the data show it: active = growth inhibition above about 70%; inactive = the rest.

Experiments:
[1] = NCI Yeast Anticancer Drug Screen. Data for the rad50 strain (AID 155);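 also: 0% = growth of vehicle-only cultures of the same strain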; settings: S. cerevisiae rad50 strain growth inhibition, active compounds read high
Outline: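 Inhibition values express reduced yeast growth in compound-treated cultures relative to vehicle-treated controls.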

[2] = NCI Yeast Anticancer Drug Screen. Data for the mec2-1 strain (AID 157); settings: S. cerevisiae mec2-1 strain, active compounds read high
Outline: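 Readout is yeast growth inhibition, normalised to vehicle-treated controls, in the mec2-1 strain exposed to compound.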

[3] = NCI Yeast Anticancer Drug Screen. Data for the sgs1 mgt1 strain (AID 161);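 also: 0% = growth of cultures given vehicle only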; settings: S. cerevisiae sgs1 mgt1 strain, active compounds read high
Outline: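 Percent growth inhibition was derived by comparing compound-exposed mutant yeast with vehicle-exposed cultures. The strain carries alterations in DNA damage repair.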

[4] = NCI Yeast Anticancer Drug Screen. Data for the cln2 rad14 strain (AID 165);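 also: 0% = growth equal to vehicle treated cultures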; settings: S. cerevisiae cln2 rad14 strain, active compounds read high
Outline: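 Relative to vehicle controls, growth inhibition of compound-treated cln2 rad14 yeast was recorded.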

[5] = NCI Yeast Anticancer Drug Screen. Data for the bub3 strain (AID 167); settings: S. cerevisiae bub3 mutant strain, active compounds read high
Outline: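 Steps: expose the mutant yeast strain to compound; grow alongside vehicle-treated cultures; measure growth; express inhibition against the vehicle cultures.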

[6] = NCI Yeast Anticancer Drug Screen. Data for the mlh1 rad18 strain (AID 175); settings: S. cerevisiae mlh1 rad18 strain growth inhibition, active compounds read high
Outline: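 Test agents were incubated with a yeast strain of defined genotype (DNA damage repair defect). Inhibition of growth was derived by comparison with vehicle-exposed cultures.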

[7] = at 5.0 µM (retest, dose inferred, filed as 0.5)
[8] = at 50.0 µM (retest, dose inferred, filed as 5.0)

Measured: growth inhibition

COc1ccc(SC2=C(N(C)C)C(=O)c3ccccc3C2=O)cc1
inactive: [1]; [7] 2% | [2]; [7] -19% | [2]; at 50.0 µM 19.8% | [3]; [7] 2% | [3]; at 50.0 µM 63.2% | [4]; [7] 54% | [4]; at 50.0 µM 22.8% | [5]; [7] -10% | [5]; [8] -46% | [5]; at 50.0 µM 60% | [6]; [7] 11%
active: [1]; [8] 85% | [1]; at 50.0 µM 88.2% | [2]; [8] 79% | [3]; [8] 92% | [4]; [8] 79% | [6]; [8] 88% | [6]; at 50.0 µM 84.5%

CCCCCCCNC1CCCc2cc(OC)ccc21 (stereo not given)
inactive: [1]; [7] 40% | [1]; [8] 56% | [2]; [7] 22% | [2]; [8] 31% | [3]; [7] 28% | [3]; [8] 64% | [4]; [7] 28% | [4]; [8] 54% | [5]; [7] 21% | [5]; [8] 35% | [5]; at 50.0 µM 69.8% | [6]; [7] 20% | [6]; [8] 60%
active: [1]; at 50.0 µM 85.5% | [2]; at 50.0 µM 70.5% | [3]; at 50.0 µM 84.2% | [4]; at 50.0 µM 72.5% | [6]; at 50.0 µM 71.2%

CC(C)c1ccc2c(c1)CC[C@H]1[C@](C)(C(=O)O)CCC[C@]21C
inactive: [1]; [7] -1% | [2]; [7] 2% | [3]; [7] 10% | [4]; [7] -11% | [5]; [7] -2% | [6]; [7] 9%
active: [1]; [8] 96% | [1]; at 50.0 µM 91.6% | [2]; [8] 96% | [2]; at 50.0 µM 93% | [3]; [8] 96% | [3]; at 50.0 µM 91.8% | [4]; [8] 96% | [4]; at 50.0 µM 91.3% | [5]; [8] 95% | [5]; at 50.0 µM 90.8% | [6]; [8] 95% | [6]; at 50.0 µM 91.1%

CCCCN(CCCC)CC(O)c1cc(-c2ccc(Cl)cc2)nc2cc(C)ccc12 (stereo not given)
inactive: [1]; [7] -5% | [2]; [7] 17% | [3]; [7] 11% | [4]; [7] 5% | [5]; [7] 6% | [6]; [7] 33%
active: [1]; [8] 97% | [1]; at 50.0 µM 99.2% | [2]; [8] 98% | [2]; at 50.0 µM 99.2% | [3]; [8] 99% | [3]; at 50.0 µM 99.6% | [4]; [8] 97% | [4]; at 50.0 µM 96.2% | [5]; [8] 97% | [5]; at 50.0 µM 98.9% | [6]; [8] 98% | [6]; at 50.0 µM 99.1%

c1ccc2c(c1)CCCc1cc3ccccc3nc1-2
inactive: [1]; [7] 27% | [2]; [7] -30% | [3]; [7] -1% | [4]; [7] -12% | [5]; [7] 18% | [6]; [7] -36%
active: [1]; [8] 96% | [1]; at 50.0 µM 84.8% | [2]; [8] 98% | [2]; at 50.0 µM 92.8% | [3]; [8] 96% | [3]; at 50.0 µM 93% | [4]; [8] 96% | [4]; at 50.0 µM 92% | [5]; [8] 97% | [5]; at 50.0 µM 91.9% | [6]; [8] 96% | [6]; at 50.0 µM 89.7%

O=C(O)C(c1ccccc1)c1ccc(-c2ccccc2)cc1 (stereo not given)
active: [1]; [8] 82% | [1]; at 50.0 µM 96.7% | [2]; at 50.0 µM 96% | [3]; [8] 80% | [3]; at 50.0 µM 97.8% | [4]; [8] 80% | [4]; at 50.0 µM 97% | [5]; at 50.0 µM 79% | [6]; [8] 80% | [6]; at 50.0 µM 91.2%
inactive: [1]; [7] 3% | [2]; [7] -2% | [2]; [8] 64% | [3]; [7] 5% | [4]; [7] -7% | [5]; [7] 1% | [5]; [8] 49% | [6]; [7] 0%

Nc1ccc2oc(=O)c3ccccc3c2c1
active: [1]; [8] 94% | [1]; at 50.0 µM 85.3% | [3]; [8] 85% | [5]; [8] 74% | [6]; [8] 94% | [6]; at 50.0 µM 86.8%
inactive: [1]; [7] 18% | [2]; [7] 7% | [2]; [8] 69% | [2]; at 50.0 µM 36.6% | [3]; [7] 10% | [3]; at 50.0 µM 48% | [4]; [7] 8% | [4]; [8] 30% | [4]; at 50.0 µM 6.8% | [5]; [7] -3% | [5]; at 50.0 µM 33.1% | [6]; [7] 22%

Brc1ccc(C2c3ccccc3-c3ccccc32)cc1
inactive: [1]; [7] 21% | [2]; [7] 16% | [3]; [7] 15% | [4]; [7] 0% | [5]; [7] 2% | [6]; [7] -4%
active: [1]; [8] 97% | [1]; at 50.0 µM 94.5% | [2]; [8] 97% | [2]; at 50.0 µM 94.7% | [3]; [8] 95% | [3]; at 50.0 µM 96.6% | [4]; [8] 97% | [4]; at 50.0 µM 94% | [5]; [8] 98% | [5]; at 50.0 µM 95.8% | [6]; [8] 97% | [6]; at 50.0 µM 94.8%

CC12CCC(c3sc(N)c(C#N)c31)C2(C)C (stereo not given)
inactive: [1]; [7] -14% | [1]; [8] -34% | [1]; at 50.0 µM 39% | [2]; [7] -2% | [2]; [8] -25% | [2]; at 50.0 µM 60.2% | [3]; [7] -13% | [3]; [8] -4% | [3]; at 50.0 µM 34.5% | [4]; [7] 3% | [4]; [8] 1% | [4]; at 50.0 µM 13.8% | [5]; [7] -15% | [5]; [8] -20% | [5]; at 50.0 µM 31.7% | [6]; [7] -36% | [6]; [8] -9% | [6]; at 50.0 µM 43.8%

NC(=O)C1CCCN1C(=O)C1CCCN(Cc2cc(CN3CCCC(C(=O)N4CCCC4C(N)=O)C3)cc(CN3CCCC(C(=O)N4CCCC4C(N)=O)C3)c2)C1 (stereo not given)
inactive: [1]; [7] 2% | [1]; [8] 9% | [2]; [7] -5% | [2]; [8] -21% | [2]; at 50.0 µM 40.7% | [3]; [7] -1% | [3]; [8] -8% | [3]; at 50.0 µM 59.5% | [4]; [7] -2% | [4]; [8] 3% | [4]; at 50.0 µM 16.9% | [5]; [7] -23% | [5]; [8] 2% | [5]; at 50.0 µM 48.8% | [6]; [7] -7% | [6]; [8] -1% | [6]; at 50.0 µM 28.6%
active: [1]; at 50.0 µM 78.1%
